Among all 48,000 compounds or so, about 13,000 (27%) showed an effect of 50% or more. This is one part of the list.

In this assay the test system is Wolbachia pipientis. Description: Anti-Wolbachia Cell-Based Screen. Type of assay: functional. Also noted: scale not given: in the data most compounds retested in dose-response had high values. Particulars: 5 µM.
Take `CN(c1nc(Cn2cc(Br)ccc2=O)cs1)C1CC1`: the “Percent Effect” value is -13.88%.
For the molecule `Cc1ccc(NC(=O)NC(C)c2nc[nH]n2)s1` (stereo not given), the “Percent Effect” value came to 10.15%.
In the case of `N#Cc1cccnc1N1CCCC(CO)(Cc2ccc(F)cc2)C1` (stereo not given), the “Percent Effect” value is -22.45%.
Consider `COc1ccc(CNCc2ccnc(N3CCCCC3)c2)cc1OC`, for which the “Percent Effect” value is given as 4.647%.
As for `Cc1cc(C)cc(CN2C[C@@H]3OCCN(CC(=O)N(C)C)[C@@H]3C2)c1.O=C(O)C(F)(F)F`, the “Percent Effect” value is on record as 122.5%.
Regarding `Cc1nnc([C@@]23CCO[C@@H]2CCN(S(=O)(=O)c2ccccc2)C3)o1`, the “Percent Effect” value is 90.56%.
On to `O=C(Cc1cccc(F)c1)NCCNCc1cccnc1`, for which the “Percent Effect” value is 96.05%.
As for `Cc1nccn1C1(C(=O)O)CCN(Cc2ccc3c(c2)OCCO3)CC1`, the figure is -9.809%; as for `Cc1ccc(CN2CC[C@H]3[C@H]2CCN3S(C)(=O)=O)s1.O=C(O)C(F)(F)F`, -3.604%.
For the molecule `Cc1ccc(-c2ccnc(NC(C)c3n[nH]c(=O)[nH]3)n2)c(C)n1` (stereo not given), the “Percent Effect” value is 6.558%.
As for `COc1cc(C(=O)N2CC3(CCNCC3)c3cc(Cl)ccc32)ccn1.O=C(O)C(F)(F)F.O=C(O)C(F)(F)F`, the figure is 123.4%.
As for `CCS(=O)(=O)N1CCn2c(COCC3CCOCC3)cnc2C1C` (stereo not given), the figure is -1.918%.
With `CCOc1ccccc1OC1CCN(C(=O)c2ccc(=O)[nH]n2)CC1` the figure was -11.25%; with `CCC(CO)N(Cc1ccccn1)C(=O)c1ccc(C)c(Cl)c1` (stereo not given), -8.3%.
Take `CSc1nnc(C2CCN(C(=O)N3CCCC3)CC2)n1C`: the “Percent Effect” value is listed as 86.99%.
On to `O=C1NCCCCC1NC(=O)C1(c2cccc(C(F)(F)F)c2)CC1` (stereo not given), for which the “Percent Effect” value came out at -27.01%.
As for `Cc1ccc(-c2csc3c(=O)[nH]c(N4CCCC(C(N)=O)C4)nc23)cc1` (stereo not given), the figure is 13.87%; as for `CN(C)C(=O)N1CC2(CCNCC2)c2cc(F)ccc21.O=C(O)C(F)(F)F`, 2.852%.
As for `CCOCC(=O)Nc1cc(-c2cccc(F)c2F)n[nH]1`, the figure is 91.5%; as for `CN(CC(=O)NCC(O)c1cccc(F)c1)C(=O)OC(C)(C)C` (stereo not given), 1.189%; as for `Cl.c1ncc(-c2ccc(C3CNCCO3)nc2)cn1` (stereo not given), 106.1%.
As for `O=C(c1cc2c([nH]c1=O)CCC2)N1CCCC1c1cccnc1` (stereo not given), the figure is -4.003%; as for `c1csc(-c2cc(CN3CCN(c4nccs4)CC3)no2)c1`, 7.977%.
On to `CN(CC(=O)Nc1cc(C(F)(F)F)c[nH]c1=O)Cc1ccccc1`, for which the “Percent Effect” value was -11.84%.
As for `CN1CCCN(C(=O)c2cc(CN(C)CCc3ccccc3)on2)CC1`, the figure is -31.64%; as for `Cc1ccc(CN2CCC(n3cc(CN4CCC(O)CC4)nn3)CC2)s1`, -6.735%; as for `Cc1cc(S(=O)(=O)N2CCC(S(C)(=O)=O)C2)ccc1F` (stereo not given), 74.96%.
As for `CCOCC(=O)N1CCCn2c(nnc2Cn2cccc2)C1`, the figure is 93.36%; as for `Cn1cnnc1C1CCN(C(=O)Cc2ccc3c(c2)OCCO3)CC1`, 14.42%; as for `Cc1cnc(N2CC[C@@H](N3CCOCC3)[C@@H]2Cc2ccncc2)nc1.O=C(O)C(F)(F)F.O=C(O)C(F)(F)F`, -9.199%.
With `CCc1ncc(C(=O)N2CCN(C(=O)COc3ccccc3)CC2)cn1` the figure was 3.835%.
For `Cc1nnc(CCNC2CCN(c3ncnc4c(C)csc34)CC2)s1`, the “Percent Effect” value is -2.082%.
With `CCOC(=O)CCC(=O)N1CC(c2nc(Cc3ccccc3)no2)C1` the figure was -13.25%; with `N#CCCCS(=O)(=O)N1CCC(CSc2ccccc2)C1` (stereo not given), -3.001%; with `CC(=O)N1Cc2ccccc2CC1C(=O)Nc1cc(C)ccn1` (stereo not given), -13.21%.
With `CCC(CC)(CNC(=O)OC(C)(C)C)NC(=O)c1cnccn1` the figure was 8.305%; with `Cc1ccc(F)cc1C(=O)N1CCOCC12CCCC2`, 111.7%.
Regarding `CCc1nc(C)c(CN2CCOC(CCCC(C)C)C2)[nH]1` (stereo not given), the “Percent Effect” value is -5.664%.
Turning to `O=C(O)C(F)(F)F.O=C(c1ccccc1F)N1CCCn2c(CN3CCCCC3)nnc2C1`, the “Percent Effect” value is given as 18.71%.
`CC(C)CN(Cc1nnc(-c2ccco2)o1)CC(C)C`: the “Percent Effect” value is -6.92%.
For `Cn1ccnc1SCCNc1nccc(C(F)(F)F)n1`, the “Percent Effect” value is on record as -12.11%.
In the case of `CN(Cc1cncnc1)[C@@H]1CN(C(=O)c2ccco2)[C@@H]2CCCO[C@H]12.O=C(O)C(F)(F)F`, the “Percent Effect” value stood at 99.89%.
Consider `Cc1cccc(CNC(=O)c2cccnc2N)c1`, for which the “Percent Effect” value was determined as 165.4%.
For `CC(Oc1ccccc1C(F)(F)F)C(=O)NCCNC(=O)C1CC1` (stereo not given), the “Percent Effect” value was found to be -69.67%.
As for `C[C@@H]1CN(Cc2nnc(-c3cccnc3)o2)CC[C@]1(C)O`, the figure is -2.885%; as for `COc1cc(C)nc(N2CCN(C(=O)c3ccccc3C)CC2)n1`, 2.606%; as for `CCn1c(C2CCNCC2)nn(CCn2ccc(C)n2)c1=O`, 83.74%.
As for `COc1cccc2c1OCC(CNC(=O)CCn1cnnn1)C2` (stereo not given), the figure is -3.423%; as for `Cc1ccc(=O)n(CC2(O)CCN(Cc3ccoc3)CC2)n1`, 91.7%; as for `Cc1ccc(CN2CCCn3nnc(COCCN(C)C)c3C2)s1.O=C(O)C(F)(F)F.O=C(O)C(F)(F)F`, -14.16%.
As for `CC(C)N(C)C(=O)C1CCN(Cc2cc3c(cc2O)CCC3)CC1`, the figure is 3.726%; as for `CN(CCO)C[C@@H]1CN(Cc2ccccc2C#N)C[C@@H]1CO`, 5.341%; as for `Cc1nccn1[C@@H]1CC[C@@H](NC(=O)CCOc2ccccc2)[C@H]1O`, 125.1%.
For the molecule `Cc1nc(CN2CCN(C(=O)COCc3ccccc3)CC2)no1`, the “Percent Effect” value was found to be 3.654%.
As for `CS(=O)(=O)N1CCC2(CCCN(CCCc3ccccc3)C2=O)C1` (stereo not given), the figure is 8.67%; as for `COc1ccccc1-c1nc(C(=O)N2CCOCC2)n2ccncc12`, 98.47%; as for `OCC1CCCCN1CCn1ccnc1-c1ccc2c(c1)OCCO2` (stereo not given), 3.348%.
With `CC(C)(C)C(=O)N1CCC2(COCc3cnc(N4CCOCC4)nc32)C1` (stereo not given) the figure was -4.302%; with `CN(Cc1ccc(Br)o1)C(=O)Nc1cccnc1`, 14.31%; with `CCc1cnc(CN(C(C)=O)C2CCN(CCN3CCCCC3)C2)o1` (stereo not given), 112.7%.
For `Cc1cnc(N2CCC3(CCC(C(=O)NC(C)C)C3)CC2)nc1.O=C(O)C(F)(F)F` (stereo not given), the “Percent Effect” value is -24.15%.
As for `COCC1CC2(CCN(C(=O)c3cnc4ccccc4c3)CC2)CO1.O=C(O)C(F)(F)F` (stereo not given), the figure is 5.909%.
As for `O=C(O)C1CCCN(c2nc3c(-c4ccccc4)csc3c(=O)[nH]2)C1` (stereo not given), the figure is 5.88%; as for `O=C(N[C@@H]1CN(Cc2ccoc2)[C@@H]2CCCO[C@@H]21)C1CC1.O=C(O)C(F)(F)F`, 105.3%.
As to `Cc1noc(-c2cnc(NC(C)C)nc2-c2ccco2)c1C`, the “Percent Effect” value is 118.1%.
For `N#Cc1cccc(OCC(=O)N(Cc2ccncc2)C2CC2)c1`, the “Percent Effect” value was found to be -1.497%.
Regarding `CO[C@H]1C[C@@H](O)C12CCN(CCOc1ccc(Cl)cc1)CC2`, the “Percent Effect” value is given as 86.28%.
With `CCC(CNC(=O)c1nc(=O)[nH][nH]1)Oc1cccc(F)c1` (stereo not given) the figure was 12.08%; with `Cc1cc2nc(CO[C@H]3CN(C(=O)C4CC4)C[C@H]3F)[nH]c2cc1C`, 14.86%; with `O=C(O)C(F)(F)F.O=C(c1ccncc1)N1CCC2(CC1)C(=O)Nc1ccccc12`, -18.03%.
Consider `O=C(c1cnc(-c2ccccn2)s1)N1CCCC1Cn1cccn1` (stereo not given), for which the “Percent Effect” value stood at 117.3%.
With `Cn1cc(CN(C(=O)c2ccc(O)c(Cl)c2)C2CC2)cn1` the figure was 100.3%; with `COCCOc1ncccc1CNC(=O)N1CCOCC1`, -0.8625%; with `FC(F)(F)c1ccnc(N2CCCOCC2)c1`, 1.908%.
With `O=C(NCC(F)(F)F)C1CSCN1S(=O)(=O)c1ccc(F)cc1` (stereo not given) the figure was 3.931%.
As for `N#Cc1ccc(N2CCCC2Cn2cncn2)nc1` (stereo not given), the figure is 6.543%; as for `CC(C)[C@@H]1CN(c2ccc(C(F)(F)F)cn2)C[C@H]1NS(C)(=O)=O`, -16.11%; as for `c1cc(-c2n[nH]c(CNc3nnc(C4CC4)o3)n2)ccn1`, -23.66%.
Consider `CS(=O)(=O)CCN1CCSCC1c1ccc(Cl)cc1` (stereo not given), for which the “Percent Effect” value turned out to be -3.973%.
With `O=C(O)C(F)(F)F.c1cncc(C2CC3(CCN(c4cnccn4)CC3)c3ccccc32)c1` (stereo not given) the figure was 23.08%; with `CS(=O)(=O)CCCC(=O)Nc1cc(-c2cccc(F)c2F)n[nH]1`, 87.07%; with `O=C(CNc1cccc2c1CCCC2)Nc1ccccc1Br`, 7.656%.
With `Cc1cc(C)c(Cn2cncn2)cc1CN1CC[C@H]2CC[C@@H](C1)N2`, the “Percent Effect” value is on record as 27.46%.
Take `O=C(NCC1=CCCCC1)C(c1cccnc1)N1CCCC1` (stereo not given): the “Percent Effect” value amounted to 4.63%.
As for `CNc1ccc(CC2CCCN(C(=O)c3cnccn3)C2)nn1` (stereo not given), the “Percent Effect” value amounted to 132.6%.
For the molecule `CN(Cc1cn2c(n1)CN(Cc1ccsc1)CC2)Cc1ccco1.O=C(O)C(F)(F)F.O=C(O)C(F)(F)F`, the “Percent Effect” value turned out to be -7.727%.
With `O=C(C1CCS(=O)(=O)CC1)N1C[C@H]2CC[C@@H]1CN(Cc1ccccc1)C2` the figure was -12.98%; with `Fc1ccc(OCC2CCCO2)c(NCc2noc(C3CC3)n2)c1` (stereo not given), 2.456%; with `Cc1ncsc1C(=O)N1CCc2nnc(C3CCCCN3C)n2CC1` (stereo not given), 103.3%.
With `COC(=O)N1CCC2(CC1)N=C(CCC(C)C)NC2=O`, the “Percent Effect” value is recorded as -0.8032%.
As for `CCCc1nc(C)cc(N2CCC3(CCC(=O)N(CC4CC4)C3)CC2)n1`, the figure is 5.96%.
`CC(C)N1CC(C(=O)N2CCC(Oc3ccccc3Cl)CC2)CC1=O` (stereo not given): the “Percent Effect” value is reported as -11.86%.
With `Cc1nn(C)c(N(C)C)c1CNC(C)c1cccnc1` (stereo not given) the figure was 9.889%.
With `c1cc(CN2CCc3c(CN4CCCC4)n[nH]c3C2)ccn1` the figure was -1.373%; with `Cc1ccc(N2CC[C@@H](NC(=O)c3cnccn3)[C@H](O)C2)nn1`, 13.4%.
As to `CN1CCc2nc(N(C)C)nc(N3CCC(O)CC3)c2C1`, the “Percent Effect” value is on record as 12.64%.
Consider `O=C(Nc1cnc(N2CCOCC2)nc1)c1ccc(C(F)(F)F)cc1`, for which the “Percent Effect” value is -14.92%.
On to `O=C(NCCc1nc(C2CC2)no1)[C@H]1CNC[C@H](C(=O)N2CCCC2)C1`, for which the “Percent Effect” value is 183.5%.
With `O=C(NC1CC1)C1(Cc2cc(-c3ccc(F)cc3F)no2)CCOCC1` the figure was 116.7%; with `CSCCc1nc(-c2ccc3c(c2)OCO3)n(C)n1`, -7.384%.

For the origin of these results see ChEMBL document CHEMBL3988442, “University of Dundee, Small-Polar-MMV Screening Library” (2021).
